# GLS inhibitor: qHTS for Inhibitors of Glutaminase (GLS); GLS enzymatic activity, qHTS titration; Potency, µM (series often up to 45.5 µM), usual class: inhibitors; actives 0.21% (n = 410,000); AID 624170, 2012
# Target sequence (O94925 whole entry, looked up): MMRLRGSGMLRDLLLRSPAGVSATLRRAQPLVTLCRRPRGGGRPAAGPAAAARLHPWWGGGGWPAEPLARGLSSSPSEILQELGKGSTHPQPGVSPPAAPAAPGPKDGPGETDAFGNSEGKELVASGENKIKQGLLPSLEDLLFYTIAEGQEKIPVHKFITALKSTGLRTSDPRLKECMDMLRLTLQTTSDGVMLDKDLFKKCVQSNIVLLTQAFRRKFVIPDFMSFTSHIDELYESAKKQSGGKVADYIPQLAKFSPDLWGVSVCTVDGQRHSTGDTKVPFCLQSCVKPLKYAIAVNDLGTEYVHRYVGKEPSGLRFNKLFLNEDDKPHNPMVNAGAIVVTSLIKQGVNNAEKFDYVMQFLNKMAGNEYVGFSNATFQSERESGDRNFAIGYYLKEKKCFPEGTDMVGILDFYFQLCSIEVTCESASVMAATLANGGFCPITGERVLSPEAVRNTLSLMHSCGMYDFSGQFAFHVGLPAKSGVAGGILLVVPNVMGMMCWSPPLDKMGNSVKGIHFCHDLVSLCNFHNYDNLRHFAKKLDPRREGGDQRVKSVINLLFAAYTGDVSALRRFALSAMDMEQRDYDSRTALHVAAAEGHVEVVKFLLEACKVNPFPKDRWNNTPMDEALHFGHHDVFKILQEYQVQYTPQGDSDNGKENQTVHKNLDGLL
#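 Two-point fluorescence kinetic (t0, 30 min RT) for hKGA; glutamate detected via glutamate oxidase–HRP–Amplex Red. Substrate: 1 mM L-glutamine solution; buffer 45 mM KH2PO4, pH 8.2.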
# JMJD2A Tudor: qHTS Assay for Inhibitors of JMJD2A-Tudor Domain | Lysine-specific demethylase 4A (Homo sapiens), O75164 | AlphaScreen JMJD2A-Tudor / H3K4me3 peptide binding | Potency, µM (series often up to 114 µM), usual class: inhibitors | actives 4.4% (n = 390,000); also: nearly all actives have a fitted effect of over 50% in size
# BAZ2B inh: qHTS Assay for Inhibitors of BAZ2B. Bromodomain adjacent to zinc finger domain protein 2B (Homo sapiens), Q9UIF8. AlphaScreen BAZ2B-H3K14Ac peptide displacement. Potency, µM (titrated, usually from 114 µM), actives largely listed as inhibitors. actives 4.4% (n = 360,000). AID 504333, 2011; also: nearly all actives have a fitted effect of over 60% in size
#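 In this displacement format the biotinylated H3(5-23) peptide acetylated at Lys14 serves as ligand at 50 nM, with BAZ2B at 50 nM in PBS pH 7.4 containing 0.01% Tween-20. Donor and acceptor beads are 10 ug/mL final.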
# G9a inh: qHTS Assay for Inhibitors of Histone Lysine Methyltransferase G9a. G9a H3K9 monomethylation, AlphaScreen, 2 h. actives 8.8% (n = 350,000). AID 504332, 2011. Potency, µM (doses to about 102 µM), actives largely listed as inhibitors; also: nearly all actives have a fitted effect of over 75% in size
#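 Using a bead-based AlphaScreen, monomethylated H3K9 product from 2 h room-temperature reactions (G9a 20 nM, peptide 500 nM, SAM 20 uM) was detected with 0.5 ug/mL rabbit anti-H3K9me1 antibody.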
# HP1b chromo inh: HTS for Inhibitors of HP1-beta Chromodomain Interactions with Methylated Histone Tails; Chromobox protein homolog 1 (Homo sapiens), P83916; AlphaScreen HP1-beta / biotin-H3K9me3 peptide binding; Potency, µM (titrated, usually from 114 µM), actives largely listed as inhibitors; actives 0.56% (n = 390,000); also: nearly all actives have a fitted effect of over 70% in size
#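 HP1-beta protein (50 nM final) preincubated 30 min at room temperature with biotinylated H3(1-18)K9me3 peptide (50 nM) in PBS pH 7.4, 0.01% Tween-20, then compound added for 30 min. AlphaScreen streptavidin donor/nickel chelate acceptor beads (10 ug/mL final), 30 min dark, luminescence read.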
# A number is an active result; - = inactive; ? = inconclusive; . = no result given; ! = not confirmed by another sample; [ ] = remark or other dose. A selection: hits, their analogues and other compounds. The true share with any hit is near 10%. Calls follow the shape of the dose curve; as a rule, active = well fitted curve in the direction sought with a large enough effect; inconclusive = small, poorly fitted or top-dose-only effect, or another doubt; inactive = no such curve, though single readings can be large; an effect the other way counts as inactive or inconclusive.
SMILES,GLS inhibitor,JMJD2A Tudor,BAZ2B inh,G9a inh,HP1b chromo inh
COc1ccc(NC(=S)NNC(=O)C2CC2c2ccc(C)cc2)cc1 (stereo not given),-,-,-,44.7µM,-
O=C1CCN=C(Nc2ccc(F)cc2)N1Cc1ccccc1,-,-,?,40µM,-
COc1cc(C(=S)N2CCOCC2)ccc1OC(=O)c1cc([N+](=O)[O-])cc([N+](=O)[O-])c1,-,-,-,7.94µM,?
Cc1ccc(-c2cc(C(=O)N3CC(C)CC(C)C3)c3ccccc3n2)o1 (stereo not given),-,28µM,79µM,8.9µM,?
Cc1ccc(N=N/C(=C\O)C(=O)c2ccncc2)cc1,-,?,44.7µM,?,-
O=C(Nc1cccc2cccnc12)c1csc([C@@H]2O[C@H](CO)[C@H](O)[C@H](O)[C@H]2O)n1,-,.,.,.,.
O=C(CSc1ncn(-c2ccccc2)n1)Nc1ccc(Br)cn1,.,-,-,3.16µM,-
CCOC(=O)c1cnc(-n2nc(C)cc2C)nc1N1CCOCC1,-,-,-,79.4µM,-
COc1ccc([C@@H]2C[C@H]3[C@@H](CN2S(=O)(=O)c2ccccc2)C(=O)C[C@@H](c2ccc(C)cc2)N3S(=O)(=O)c2ccc(C)cc2)cc1,-,.,.,.,.
COc1cccc(C2=CC(c3ccc(C)cc3)n3ncnc3N2)c1 (stereo not given),.,.,-,40µM,.
c1cn(CCCNc2ncnc3sc4c(c23)CCC4)cn1,-,-,-,-,-
CCCC(=O)OCCNc1cc(Sc2nccn2C)c2nonc2c1[N+](=O)[O-],-,-,-,28µM,-
CCCCN=C1NN=C(c2ccc(C)c(C)c2)CS1,-,-[11.4 µM],-,31.6µM,?
Brc1ccc(-c2csc(N/N=C/c3ccco3)n2)cc1,-,-,8.9µM,?,-
O=C(C[C@H]1C[C@H](C(=O)N2CCOCC2)[C@@]2(CCC3CCCC3)c3[nH]c4cc(-c5ccco5)ccc4c3CCN2C1=O)NCCCn1ccnc1,-,56.2µM,.,.,?
O=C(CSc1nnc(SCc2cccc3ccccc23)s1)N=Nc1c(O)[nH]c2ccccc12,.,.,50µM,?,.
COc1ccc(-c2ccc(C(=O)O)o2)c([N+](=O)[O-])c1,-,-,?,56µM,-
CC(=O)Nc1ccc(C(=O)N/N=C/c2cccnc2)cc1,-,-,-,-,-
CC(=O)N/C(=C\c1ccc(F)cc1)C(=O)OC(C)C,-,-,-,-,-
Cc1[nH]n(-c2ccccc2)c(=O)c1N=Nc1ccccc1,-,11µM,2.5µM,3.5µM,?
O=C(COc1ccc(Cl)cc1)Nc1ncc([N+](=O)[O-])s1,-,-,-,?,-
COC(=O)c1ccc(OCC2c3cc(OC)c(OC)cc3CCN2C(=O)c2ccc(OC)cc2)cc1 (stereo not given),-,-,?,-,-
CCc1ccc(NC(=O)CCc2ccc(C)o2)cc1,-,-,?,-,-
CC(=O)N1CCC(N(Cc2ccc(C)o2)C(=O)Nc2cccc(C(F)(F)F)c2)CC1,-,-,-,?,-
O=C(NC(c1ccccc1)c1ccsc1)C1CCN(CCOc2ccc(Cl)cc2Cl)CC1 (stereo not given),-,.,.,.,.
SMILES,GLS inhibitor,JMJD2A Tudor,BAZ2B inh,G9a inh,HP1b chromo inh
CCN(C(=O)C1CCN(S(=O)(=O)c2ccc3c(c2)CCCN3C(=O)C2CCC2)CC1)c1cccc(C)c1,-,-,-,-,-
Nc1scc2c(C(=O)O)nn(-c3ccccc3)c(=O)c12,-,79µM,?,-[0.501 µM],-
Oc1ccccc1C1=Nc2ncnn2C(c2ccccc2)C1 (stereo not given),-,-,-,17.8µM,-
COc1c(-c2ccc(O)c(O)c2)oc2cc(O)cc(O)c2c1=O,?,?,35µM,-[12.7 µM],-
Cc1ccc(S(=O)(=O)NC(C(=O)Oc2ccc3ccc(=O)oc3c2)c2ccccc2)cc1 (stereo not given),-,-,-,7.9µM,-
CC1CCc2nc3ccc(S(=O)(=O)N4CCC(C(=O)NC5CCCC5)CC4)cc3c(C(=O)O)c2C1 (stereo not given),-,-,-,44.7µM,-
Clc1ccccc1CSc1nc(NCCc2ccccc2)c2ccccc2n1,-,-,-,-,-
COCCNc1nnc(SCC(=O)N(C)c2c(N)n(Cc3ccccc3)c(=O)[nH]c2=O)s1,-,-,-,22µM,-
CC(=O)Nc1c(C(=O)Nc2ccccc2F)oc2ccccc12,-,-,-,-,-
Cc1ccc(NC(=O)CCNS(=O)(=O)c2ccc3c(c2)CCCC(=O)N3)cc1,-,-,-,-,-
CCCN(C(=O)c1noc2c1COc1ccc(C)cc1-2)c1ccc(Cl)c(Cl)c1,-,-,-,-,-
Cn1c(=O)c2sccc2n2c(CCC(=O)NCc3ccccc3)nnc12,-,-,-,?,-
Cc1cc(-c2ccc(C)c(S(=O)(=O)NCCc3ccco3)c2)on1,-,-,-,?,-
CCOC(=O)c1[nH]c2ccccc2c1NC(=O)NC(C)C,?,-,-,-[12.7 µM],-
CCOc1cccc(C(=O)Nc2ccc(N(CC)CC)cc2)c1,-,25µM,40µM,8.9µM,?
CN(C)CCCN(C(=O)c1ccc(S(=O)(=O)N2CCc3ccccc32)cc1)c1nc2ccc(F)cc2s1,-,?,?,45µM,?
COc1cc(C2NC(=O)NC(O)(C(F)(F)F)C2C(=O)c2ccc(Cl)cc2)ccc1O (stereo not given),-,-,-,79µM,-
Cc1csc(Nc2ccccc2)n1,-,-,?,?,-
C/C=C/COC(=O)c1[nH]c2c(c1C)C(=O)CC(c1ccco1)C2 (stereo not given),-,50µM,50µM,45µM,-
Fc1ccc(C(c2nnnn2Cc2cccs2)N2CCN(c3ccccc3)CC2)cc1 (stereo not given),-,-,-,-,-
COc1ccc(C(C)=O)cc1CSc1nnc(Nc2ccc(C)cc2)s1,-,-,-,10µM,-
COc1ccc(C)cc1S(=O)(=O)Nc1cc2c3c(c1)CCN3C(=O)CC2,-,-,-,-[0.501 µM],-
Cc1cnc(C(=O)Nc2cc(F)ccc2C)cn1,-,-,-,-,-
COc1ccc(-c2cn3cccnc3n2)cc1NC(=O)c1cc(C)cc(C)c1,-,-,-,-,-
O=C(C1CCCN(Cc2ccccc2C(F)(F)F)C1)N1CCCCC1 (stereo not given),-,3.5µM,50µM,5µM,?
SMILES,GLS inhibitor,JMJD2A Tudor,BAZ2B inh,G9a inh,HP1b chromo inh
CCCCn1c(NCc2ccc(N(C)C)cc2)nc2ccccc21,-,40µM,40µM,?,?
O=C(NCc1ccc(Cl)cc1)c1ccc2c(=O)n(CC3CCCO3)c(=S)[nH]c2c1 (stereo not given),-,-,-,-,-
Cc1ccc2nc(-c3ccc(N=Nc4cc(S(=O)(=O)O)c5ccccc5c4O)cc3)sc2c1S(=O)(=O)O,.,17.8µM,.,.,14.1µM
CCOC(=O)c1cnc(-n2[nH]c(C)cc2=O)[nH]c1=O,-,2.82µM,1.78µM,?,50.1µM
CNc1ccc(Br)cc(C(=O)/C=C/c2cccc(OC)c2OC)c1=O,.,-,39.8µM,8.91µM,-
COc1cc(C(=S)N2CCOCC2)ccc1OC(=O)c1ccccc1C,-,-,?,.,-
CSc1ncccc1C(=O)OCC(=O)N1CCCC1,-,-,.,.,-
